Experimental findings from PubChem BioAssay (NCI) are described below.

This is part of a sample that, as a whole, favours compounds with a hit. Of some 83,000 tested, about 20% had one in any assay.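 Testing used 96-well plates and a 48-hour single-concentration exposure. Example: -40 means 40% of the starting cells died.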 Unmarked numbers belong to inactive results. Active and inactive are the calls of the source.

The test system of this test is HCT-15 colon. The experiment in a line: NCI-60 one-dose screen, 48 h (100 = growth as untreated, 0 = no growth, -100 = all killed). Particulars: 10 µM unless noted. The protocol:
Growth inhibition of the HCT-15 human tumor cell line is measured as a screen for anti-cancer activity. Cells are grown in 96 well plates and exposed to the test compound for 48 hours. Compounds are tested at a single concentration, which is 10^-5 M for most compounds. The reported endpoint is percent growth (GI% or GIPRCNT), where numbers from 0 - 100% represent growth inhibition, and numbers from -100% - 0 represent cell death. For example, a value of 40 represents 60% growth inhibition. A value of 0 means no net growth occurred over the course of the experiment. A value of -40 indicates 40% of cells at the beginning of the experiment died by the end of the experiment. A value of -100 means all cells are dead at the end of the experiment.
NCI-60 Human Tumor Cell Lines Screen was performed using the standard one-dose NCI protocol, which is described in more detail at https://dtp.cancer.gov/discovery_development/nci-60/default.htm.
Compounds with GIPRCNT values below 10 were considered active. Activity score was based on GIPRCNT using the following formula: […]
Score is 0 for GIPRCNT values of 100 or above, 50 for GIPRCNT values of 0, and 100 for GIPRCNT values of -100.
As for `Fc1cccc(-c2[nH]nc3nc(Nc4cccnc4)sc23)c1`, the growth was 37.1%.
In the case of `C=CC(=O)N[C@H](Cc1ccc(-c2cc(Cl)cc(Cl)c2)cc1)[C@H](O)[C@@H](O)C(=O)O` it was 96%; in that of `C=C(C)[C@@H]1CC[C@]2(C(=O)N3CCCNCC3)CC[C@]3(C)[C@H](CC[C@@H]4[C@@]5(C)CCC(=O)C(C)(C)[C@@H]5CC[C@]43C)[C@@H]12`, 84.1%; in that of `Cn1cc(-c2csc(-c3c[nH]c4ccc(F)cc34)n2)c2cccnc21`, 19.2%.
To `Clc1ccc2[nH]cc(-c3nc(-c4c[nH]c5ncccc45)cs3)c2c1` belongs 1.33% (active).
To `COc1ccc2c(c1)C(Br)=C(CCO)C2c1ccccc1` (stereo not given) belongs 87.6%; to `O=C(O)/C(=C/c1ccc(O)cc1)c1ccccc1`, 104%.
On to `O=C(O)c1cccc2c1C(=O)N(c1ccc3c(c1)Cc1ccccc1-3)C2=O`, for which the growth was 108%.
`CCN1CCN(C(=O)[C@@]2(C)CC[C@]3(C)CC[C@]4(C)C(=CC(=O)[C@@H]5[C@@]6(C)CC[C@H](OCCC#N)C(C)(C)[C@@H]6CC[C@]54C)[C@@H]3C2)CC1`: the growth is 69.5%.
Consider `COc1ccc(C2NC(=O)Nc3ccccc32)c(OC)c1` (stereo not given), for which the growth is 100%.
To `COc1ccc2c(c1)c1nc3cc(C)c(C)cc3nc1n2CCN(C)C` belongs -80.3% (active); to `Cc1ccc(S(=O)(=O)Nc2ccc(-c3cc(-c4cccc(F)c4)c(C#N)c(=O)[nH]3)cc2)cc1`, 58.2%.
In the case of `O=[N+]([O-])c1cc(S(=O)(=O)c2ccc(F)c([N+](=O)[O-])c2)ccc1F` it was 36.5%.
In the case of `COc1ccc(C2CC(=O)c3c(nc4ccc(Cl)cc4c3N)C2)cc1` (stereo not given) it was 92.5%.
As to `Cc1ccc(-c2ccc(/C=C(\C#N)c3nc(-c4ccco4)cs3)o2)cc1`, the growth was 69.2%.
To `C=C(C)[C@@H]1CC[C@]2(C=O)CC[C@]3(C)[C@H](CC[C@@H]4[C@@]5(C)C/C(=C/c6cccnc6)C(=O)C(C)(C)[C@@H]5CC[C@]43C)[C@@H]12` belongs 57.6%.
With `C#Cc1cc2c(N)c(C(=O)c3cc(OC)c(OC)c(OC)c3)[nH]c2cc1OC`, the growth was 32.2%.
In the case of `COc1cnc2c(c1)C(=O)c1c-2n(CCCNC2=NCCS2)c(=O)c2cc([N+](=O)[O-])ccc12` it was -60.8% (active); in that of `COC(=O)[C@]12CC[C@@H](C)[C@H](C)[C@@H]1C1=CC[C@@H]3[C@@]4(C)C[C@@H](OC(C)=O)[C@H](O)[C@@](C)(CO)[C@@H]4[C@H](O)C[C@@]3(C)[C@]1(C)CC2`, -94.5% (active); in that of `O=[N+]([O-])c1ccc(N/N=C(\C(=N/Nc2ccc([N+](=O)[O-])cc2[N+](=O)[O-])c2ccccc2)c2ccccc2)c([N+](=O)[O-])c1`, 84.3%.
In the case of `C=C1C(=O)O[C@H]2[C@H]1CC/C(COC(=O)NCCc1c[nH]c3ccccc13)=C\CC[C@@]1(C)O[C@@H]21` it was -9.58% (active).
To `CC1=CC(=O)N(c2cccc3c(N4C(=O)C=C(C)C4=O)cccc23)C1=O` belongs -2.7% (active).
Consider `Cc1ccnc2c(OCc3ccccc3)cccc12`, for which the growth is 90.3%.
To `Cc1[c-]onc1C.Cc1[c-]onc1C.[Ag].[Ag].[NH-]S(=O)(=O)c1ccc(N=Nc2cc(N=Nc3ccc(S([NH-])(=O)=O)cc3)c3c(NC(=O)C(Cl)Cl)cccc3c2OC(=O)C(Cl)Cl)cc1` belongs 84.1%; to `CCc1ccccc1NC(=O)c1sc2nc3c(cc2c1N)CCCC3`, 28.1%; to `COc1ccc2c3c(c4ccccc4cc13)C(=O)N(CCN(C)CCN)C2=O`, -67.1% (active).
In the case of `Cc1cc(Cl)nc(N(CCCNc2ccnc3cc(Cl)ccc23)Cc2ccco2)n1` it was 18.3%; in that of `Nc1ccccc1NC(=O)c1ccc(CN2CCC/C(=C\c3ccccn3)C2=O)cc1`, 16.5%; in that of `Cc1nn(-c2ccc(Br)cc2)c2nc3[nH]c(=O)[nH]c(=O)c3nc12`, 104%.
In the case of `C=C(C)[C@@H]1CC[C@]2(C(=O)N3CCN(C)CC3)CC[C@]3(C)[C@H](CC[C@@H]4[C@@]5(C)C/C(=C/c6ccc(C(F)(F)F)cc6)C(=O)C(C)(C)[C@@H]5CC[C@]43C)[C@@H]12` it was 86.5%.
For `O=c1c2sc3ncc(Br)cc3c2ncn1-c1cccc(Cl)c1`, the growth was 88.5%.
In the case of `CCN1CCN(c2nc(C)cc(N(CCCNc3ccnc4cc(Cl)ccc34)Cc3ccco3)n2)CC1` it was 17.9%; in that of `O=c1[nH]c2c3ccncc3cc(-c3cccc(Cl)c3)c2c2cnccc12`, 43.3%; in that of `CCC(=O)c1c(C)[nH]c(C)c1C`, 10.6%.
To `Cc1ccc(-c2nc([P+](c3ccccc3)(c3ccccc3)c3ccccc3)c(N3CCOCC3)o2)cc1` belongs 54.1%; to `COC(=O)[C@]12CC[C@@H](C(=O)/C=C/c3cccnc3)[C@@H]1[C@H]1CC[C@@H]3[C@@]4(C)C/C(=C/c5cccnc5)C(=O)C(C)(C)[C@@H]4CC[C@@]3(C)[C@]1(C)CC2`, -46.2% (active).
In the case of `CN(C)c1ccc(C(=O)c2ccc(N(C)C)c(N)c2)cc1N` it was 26%.
In the case of `C=C(C)[C@@H]1CC[C@]2(/C=N/Nc3ccncc3)CC[C@]3(C)[C@H](CC[C@@H]4[C@@]5(C)CCCNC(C)(C)[C@@H]5CC[C@]43C)[C@@H]12`, the growth was 68.4%.
To `C=C1C(=O)O[C@H]2[C@H]1CC/C(COC(=O)N[C@H](Cc1c[nH]c3ccccc13)C(=O)OC)=C\CC[C@@]1(C)O[C@@H]21` belongs 1.89% (active); to `O=C1NC(c2ccc(Cl)c(Cl)c2)=C/C1=C\c1ccccc1`, 69%.
